# Experimental data reported in PubChem BioAssay (EPA / NIEHS).
# The source made the active and inactive calls. The calls were made as follows: active = hit-call score of the fitted dose curve at least 0.9, where 1 is the maximum; inactive = score below 0.9.
# What was measured:
# Details in all cases: mRNA level, 48 h; actives raise or lower the signal
# [1] = read-out: Tumor necrosis factor receptor superfamily member 6 (Homo sapiens) (UniProt P25445); assay: LTEA_HepaRG_FAS: Life Technologies and Expression Analysis (LTEA) Assay for Fas cell surface death receptor (FAS) using HepaRG (AID 2283447)
# Method in brief: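 FAS transcript level was measured by TaqMan qRT-PCR against three housekeeping genes after 48 h chemical exposure. Cells were HepaRG, 0.5% DMSO vehicle, with a top concentration of 100 uM and half-log dilutions over eight points, in duplicate.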
# [2] = read-out: Fatty acid synthase (Homo sapiens) (UniProt P49327); assay: LTEA_HepaRG_FASN: Life Technologies and Expression Analysis (LTEA) Assay for Fatty Acid Synthase (FASN) using HepaRG (AID 2283448);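 as to AC50: differentiated human HepaRG liver cells in serum-free induction medium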
# Method in brief: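 Transcript-level assay: HepaRG liver cells are treated for 48 h across an eight-point range topping at 100 uM, and FASN mRNA, normalized to three housekeeping genes, is compared with DMSO controls in both directions.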
# [3] = read-out: Cyclin D2 (CCND2), CCND2 (gene 894); assay: LTEA_HepaRG_CCND2: Life Technologies and Expression Analysis (LTEA) Assay for Cyclin D2 (CCND2) using HepaRG (AID 2283449)
# Method in brief: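 Read-out is CCND2 mRNA level measured by qRT-PCR in human HepaRG liver cells and normalised to three housekeeping genes. Chemicals were applied for 48 h at up to 100 uM, with gain or loss fitted relative to 0.5% DMSO.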
# [4] = read-out: Cyclin Dependent Kinase Inhibitor 1A (CDKN1A), CDKN1A (gene 1026); assay: LTEA_HepaRG_CDKN1A: Life Technologies and Expression Analysis (LTEA) Assay for Cyclin Dependent Kinase Inhibitor 1A (CDKN1A) using HepaRG (AID 2283450)
# Method in brief: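 Read-out is CDKN1A mRNA by TaqMan qRT-PCR, normalized to three housekeeping genes and fitted in both directions against the DMSO baseline. Human HepaRG cells were treated 48 h with test chemicals up to 100 uM in half-log steps, 0.5% DMSO.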
# [5] = read-out: catalase (CAT), CAT (gene 847); assay: LTEA_HepaRG_CAT: Life Technologies and Expression Analysis (LTEA) Assay for catalase (CAT) using HepaRG (AID 2283452)
# Method in brief: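 Expression of CAT was quantified by TaqMan qRT-PCR with ACTB/GAPDH/POLR2A normalization after 48 h chemical exposure of HepaRG. Eight-point half-log series, top 100 uM, in 0.5% DMSO; gain or loss fitted against vehicle.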
# [6] = read-out: Cytochrome P450 (CYP1A1), CYP1A1 (gene 1543); assay: LTEA_HepaRG_CYP1A1: Life Technologies and Expression Analysis (LTEA) Assay for Cytochrome P450 (CYP1A1) using HepaRG (AID 2283454)
# Method in brief: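 HepaRG, 48 h post-plating switched to serum-free induction medium; 8-pt conc-response (top 100 uM, half-log, 0.5% DMSO), duplicates, 48 h. Lysis in RLT, TaqMan qRT-PCR for CYP1A1; gain or loss vs DMSO.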
# [7] = read-out: CFLAR gene, CFLAR (gene 8837); assay: LTEA_HepaRG_CFLAR: Life Technologies and Expression Analysis (LTEA) Assay for CFLAR gene using HepaRG (AID 2283455)
# Method in brief: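 HepaRG, 48 h exposure, 8-pt conc-response (100 uM top, half-log), 0.5% DMSO vehicle, duplicates. CFLAR expression by qRT-PCR; ACTB/GAPDH/POLR2A normalization; gain or loss fit vs DMSO baseline.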
# [8] = read-out: Forkhead box O1 (FOXO1), FOXO1 (gene 2308); assay: LTEA_HepaRG_FOXO1: Life Technologies and Expression Analysis (LTEA) Assay for Forkhead box O1 (FOXO1) using HepaRG (AID 2283456)
# Method in brief: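 Readout is FOXO1 transcript level by multiplexed qRT-PCR against three housekeeping genes, curve-fitted in both directions relative to 0.5% DMSO vehicle. Human HepaRG cultures received chemicals for 48 h, up to 100 uM in half-log steps.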
# [9] = read-out: Forkhead box O3 (FOXO3), FOXO3 (gene 2309); assay: LTEA_HepaRG_FOXO3: Life Technologies and Expression Analysis (LTEA) Assay for Forkhead box O3 (FOXO3) using HepaRG (AID 2283459)
# Method in brief: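 HepaRG, 48 h post-dose; 8 conc., half-log from 100 uM, 0.5% DMSO, duplicates; serum-free induction medium. Readout: FOXO3 mRNA, TaqMan qRT-PCR, housekeeping-normalized. Bidirectional curve fit vs DMSO baseline.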
# [10] = read-out: ABC Transporter (ABCB1), ABCB1 (gene 5243); assay: LTEA_HepaRG_ABCB1: Life Technologies and Expression Analysis (LTEA) Assay for ABC Transporter (ABCB1) using HepaRG (AID 2283460)
# Method in brief: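 Expression of ABCB1 was quantified by qRT-PCR against three housekeeping genes after human HepaRG cultures received test chemicals for 48 hours. Concentrations spanned eight half-log steps topping at 100 uM in 0.5% DMSO; gain or loss of signal was fitted relative to vehicle.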
# [11] = read-out: growth arrest and DNA damage 45 (GADD45B), GADD45B (gene 4616); assay: LTEA_HepaRG_GADD45B: Life Technologies and Expression Analysis (LTEA) Assay for growth arrest and DNA damage 45 (GADD45B) using HepaRG (AID 2283461)
# Method in brief: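 HepaRG, ~100,000 cells/well, 48 h plating; serum-free induction medium; cpd 100 uM top, half-log x8, 0.5% DMSO, duplicate, 48 h; lysis in RLT, RNA isolation, qRT-PCR; norm ACTB/GAPDH/POLR2A; bidirectional fit vs DMSO.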
# [12] = read-out: ABC Transporter (ABCC3), ABCC3 (gene 8714); assay: LTEA_HepaRG_ABCC3: Life Technologies and Expression Analysis (LTEA) Assay for ABC Transporter (ABCC3) using HepaRG (AID 2283462)
# Method in brief: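 Human HepaRG, 48 h dosing, 8-pt half-log series from 100 uM, 0.5% DMSO vehicle, duplicates. ABCC3 mRNA by TaqMan qRT-PCR, housekeeping-normalized; bidirectional curve fit vs DMSO.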
# [13] = read-out: ABC Transporter (ABCB11), ABCB11 (gene 8647); assay: LTEA_HepaRG_ABCB11: Life Technologies and Expression Analysis (LTEA) Assay for ABC Transporter (ABCB11) using HepaRG (AID 2283463)
# Method in brief: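 ABCB11 transcript levels are read by Fluidigm TaqMan qRT-PCR after 48 h chemical treatment of human HepaRG cells. Concentrations span 100 uM downward in half-log steps with 0.5% DMSO; gain or loss is fitted against DMSO controls.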
# [14] = read-out: ABC Transporter (ABCC2), ABCC2 (gene 1244); assay: LTEA_HepaRG_ABCC2: Life Technologies and Expression Analysis (LTEA) Assay for ABC Transporter (ABCC2) using HepaRG (AID 2283464)
# Method in brief: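 HepaRG, 48 h post-plating; serum-free induction medium; cpd 8-pt, 100 uM top, half-log, 0.5% DMSO, duplicate, 48 h. Readout: ABCC2 mRNA by qRT-PCR, norm. ACTB/GAPDH/POLR2A. Bidirectional fit vs DMSO baseline.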
# [15] = read-out: ATP-citrate lyase (ACLY), ACLY (gene 47); assay: LTEA_HepaRG_ACLY: Life Technologies and Expression Analysis (LTEA) Assay for ATP-citrate lyase (ACLY) using HepaRG (AID 2283466)
# Method in brief: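 HepaRG, 48 h exposure, 8-pt half-log dilutions (top 100 uM), 0.5% DMSO. Readout: ACLY mRNA, TaqMan qRT-PCR, housekeeping-normalized (ACTB/GAPDH/POLR2A). Bidirectional curve fit vs DMSO.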
# [16] = read-out: growth arrest and DNA damage 45 (GADD45A), GADD45A (gene 1647); assay: LTEA_HepaRG_GADD45A: Life Technologies and Expression Analysis (LTEA) Assay for growth arrest and DNA damage 45 (GADD45A) using HepaRG (AID 2283458)
# Method in brief: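 Human HepaRG liver cells are treated in duplicate for 48 h with chemicals in 0.5% DMSO, highest concentration 100 uM. Expression is read by qRT-PCR and analyzed in both directions against vehicle.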
# [17] = read-out: Cyclin D1 (CCND1), CCND1 (gene 595); assay: LTEA_HepaRG_CCND1: Life Technologies and Expression Analysis (LTEA) Assay for Cyclin D1 (CCND1) using HepaRG (AID 2283451)
# Method in brief: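 HepaRG plated 48 h, medium switched to serum-free induction medium, chemicals added in duplicate (top 100 uM, half-log steps, 0.5% DMSO) for 48 h, cells lysed, RNA measured by TaqMan qRT-PCR.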
# [18] = read-out: Broad substrate specificity ATP-binding cassette transporter ABCG2 (Homo sapiens) (UniProt Q9UNQ0); assay: LTEA_HepaRG_ABCG2: Life Technologies and Expression Analysis (LTEA) Assay for ABC Transporter (ABCG2) using HepaRG (AID 2283465)
# Method in brief: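 Read-out is ABCG2 mRNA induction or loss quantified by qRT-PCR after 48 h chemical treatment of human HepaRG cells, normalized to three housekeeping genes. Concentrations reached 100 uM top in half-log steps; fitting was bidirectional against 0.5% DMSO.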
# Sequence of Fatty acid synthase (Homo sapiens) (P49327 whole entry, looked up): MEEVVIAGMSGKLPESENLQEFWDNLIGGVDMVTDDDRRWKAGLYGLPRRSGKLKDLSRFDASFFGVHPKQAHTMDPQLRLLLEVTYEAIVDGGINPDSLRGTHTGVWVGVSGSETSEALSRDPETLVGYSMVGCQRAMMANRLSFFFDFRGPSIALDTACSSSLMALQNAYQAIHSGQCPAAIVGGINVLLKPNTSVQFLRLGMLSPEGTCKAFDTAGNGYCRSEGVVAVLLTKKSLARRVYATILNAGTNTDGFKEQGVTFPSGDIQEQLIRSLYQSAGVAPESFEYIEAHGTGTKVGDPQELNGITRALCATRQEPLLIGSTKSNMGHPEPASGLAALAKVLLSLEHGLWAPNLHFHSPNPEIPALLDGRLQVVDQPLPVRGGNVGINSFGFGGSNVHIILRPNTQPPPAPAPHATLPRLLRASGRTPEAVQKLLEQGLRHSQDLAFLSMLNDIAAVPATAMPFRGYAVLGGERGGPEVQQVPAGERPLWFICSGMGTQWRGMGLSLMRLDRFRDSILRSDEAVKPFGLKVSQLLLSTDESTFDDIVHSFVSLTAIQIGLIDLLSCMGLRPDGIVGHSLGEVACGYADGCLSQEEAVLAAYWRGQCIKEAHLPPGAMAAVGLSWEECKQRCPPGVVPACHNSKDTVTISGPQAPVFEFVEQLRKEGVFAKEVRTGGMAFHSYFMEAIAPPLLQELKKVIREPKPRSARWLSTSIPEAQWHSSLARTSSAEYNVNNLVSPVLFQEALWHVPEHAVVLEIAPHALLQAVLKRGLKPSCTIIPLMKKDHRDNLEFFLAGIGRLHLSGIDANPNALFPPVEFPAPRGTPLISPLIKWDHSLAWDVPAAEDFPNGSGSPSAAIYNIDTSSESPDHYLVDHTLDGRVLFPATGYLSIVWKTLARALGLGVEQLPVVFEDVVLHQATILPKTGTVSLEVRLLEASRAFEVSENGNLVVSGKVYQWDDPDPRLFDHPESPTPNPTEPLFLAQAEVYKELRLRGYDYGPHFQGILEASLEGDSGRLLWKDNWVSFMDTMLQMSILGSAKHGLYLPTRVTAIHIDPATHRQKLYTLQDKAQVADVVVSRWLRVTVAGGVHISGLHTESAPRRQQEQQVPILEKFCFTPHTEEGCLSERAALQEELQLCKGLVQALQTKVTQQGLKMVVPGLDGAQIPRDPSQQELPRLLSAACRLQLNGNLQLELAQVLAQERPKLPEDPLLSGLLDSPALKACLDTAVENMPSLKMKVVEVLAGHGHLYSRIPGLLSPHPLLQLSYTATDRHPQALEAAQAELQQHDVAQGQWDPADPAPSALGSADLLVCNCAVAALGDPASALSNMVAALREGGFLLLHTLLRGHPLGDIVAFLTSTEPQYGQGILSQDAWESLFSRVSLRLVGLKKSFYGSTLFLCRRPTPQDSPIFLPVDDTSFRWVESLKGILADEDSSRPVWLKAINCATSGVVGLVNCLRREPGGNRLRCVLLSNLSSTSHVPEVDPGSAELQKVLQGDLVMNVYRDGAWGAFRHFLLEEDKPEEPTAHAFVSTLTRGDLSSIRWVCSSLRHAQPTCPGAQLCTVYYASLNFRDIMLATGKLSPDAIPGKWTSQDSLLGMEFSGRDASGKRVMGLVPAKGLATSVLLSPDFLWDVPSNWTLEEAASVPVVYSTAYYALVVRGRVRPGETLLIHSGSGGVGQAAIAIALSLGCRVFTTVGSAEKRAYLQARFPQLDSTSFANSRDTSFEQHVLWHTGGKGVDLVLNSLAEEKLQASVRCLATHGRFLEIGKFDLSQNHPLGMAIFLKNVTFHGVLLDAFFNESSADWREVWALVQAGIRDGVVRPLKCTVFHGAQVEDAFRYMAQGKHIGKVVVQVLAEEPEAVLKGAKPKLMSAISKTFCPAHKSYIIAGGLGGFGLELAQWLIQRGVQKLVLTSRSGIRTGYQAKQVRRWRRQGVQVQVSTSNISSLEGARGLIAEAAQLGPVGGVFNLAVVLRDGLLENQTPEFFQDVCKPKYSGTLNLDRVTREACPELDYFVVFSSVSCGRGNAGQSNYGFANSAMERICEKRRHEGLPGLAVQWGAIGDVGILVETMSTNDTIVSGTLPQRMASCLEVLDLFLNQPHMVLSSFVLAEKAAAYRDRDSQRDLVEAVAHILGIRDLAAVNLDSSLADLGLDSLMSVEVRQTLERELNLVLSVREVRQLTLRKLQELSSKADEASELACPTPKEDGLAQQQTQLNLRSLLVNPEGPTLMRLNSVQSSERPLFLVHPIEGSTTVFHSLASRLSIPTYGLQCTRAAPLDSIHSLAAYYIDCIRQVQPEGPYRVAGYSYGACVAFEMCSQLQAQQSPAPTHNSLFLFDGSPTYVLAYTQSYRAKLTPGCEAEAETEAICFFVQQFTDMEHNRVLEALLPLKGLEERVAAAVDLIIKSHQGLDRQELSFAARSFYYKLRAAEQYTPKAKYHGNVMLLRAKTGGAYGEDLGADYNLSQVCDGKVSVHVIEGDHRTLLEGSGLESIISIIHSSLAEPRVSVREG
# Sequence of Broad substrate specificity ATP-binding cassette transporter ABCG2 (Homo sapiens) (Q9UNQ0 whole entry, looked up): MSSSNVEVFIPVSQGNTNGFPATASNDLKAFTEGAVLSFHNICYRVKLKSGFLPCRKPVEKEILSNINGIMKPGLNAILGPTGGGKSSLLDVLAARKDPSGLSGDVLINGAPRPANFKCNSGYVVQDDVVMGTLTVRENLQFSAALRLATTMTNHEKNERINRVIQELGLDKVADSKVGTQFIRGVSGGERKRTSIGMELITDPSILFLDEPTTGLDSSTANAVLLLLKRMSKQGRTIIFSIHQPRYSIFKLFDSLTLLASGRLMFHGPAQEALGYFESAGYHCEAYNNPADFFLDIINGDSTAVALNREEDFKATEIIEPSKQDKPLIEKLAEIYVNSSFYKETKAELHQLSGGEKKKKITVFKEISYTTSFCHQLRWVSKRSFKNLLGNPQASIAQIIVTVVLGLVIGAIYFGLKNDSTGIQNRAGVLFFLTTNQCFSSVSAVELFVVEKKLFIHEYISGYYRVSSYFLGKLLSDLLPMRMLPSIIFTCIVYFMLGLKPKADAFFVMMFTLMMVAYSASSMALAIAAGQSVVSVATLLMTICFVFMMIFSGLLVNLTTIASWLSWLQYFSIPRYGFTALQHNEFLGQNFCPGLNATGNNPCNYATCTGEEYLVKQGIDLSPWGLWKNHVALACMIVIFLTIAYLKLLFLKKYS
smiles,measurement,setting,value
Cc1ccc(C(C)C)c(O)c1,outcome,[1],inactive
same,outcome,[2],inactive
same,outcome,[3],inactive
same,outcome,[4],inactive
same,outcome,[5],inactive
same,outcome,[6],inactive
same,outcome,[7],inactive
same,outcome,[8],inactive
same,outcome,[9],inactive
same,outcome,[10],inactive
same,outcome,[11],inactive
same,outcome,[12],inactive
same,outcome,[13],inactive
same,outcome,[14],inactive
same,outcome,[15],inactive
Oc1ccc2ccccc2c1N=Nc1ccccc1,outcome,[1],inactive
same,AC50,[2],1.16 µM (active)
same,outcome,[3],inactive
same,outcome,[4],inactive
same,AC50,[5],9.92 µM (active)
same,AC50,[6],0.14 µM (active)
same,AC50,[7],11.3 µM (active)
same,outcome,[8],inactive
same,outcome,[16],inactive
same,AC50,[9],7.86 µM (active)
same,outcome,[10],inactive
same,AC50,[11],31 µM (active)
same,AC50,[13],6.98 µM (active)
same,outcome,[14],inactive
same,outcome,[15],inactive
C1CCC(SSC2CCCCC2)CC1,outcome,[1],inactive
same,outcome,[2],inactive
same,outcome,[4],inactive
same,outcome,[17],inactive
same,outcome,[5],inactive
same,AC50,[6],50 µM (active)
same,outcome,[7],inactive
same,outcome,[8],inactive
same,outcome,[16],inactive
same,outcome,[9],inactive
same,outcome,[10],inactive
same,outcome,[11],inactive
same,outcome,[13],inactive
same,outcome,[14],inactive
same,outcome,[18],inactive
same,outcome,[15],inactive
